Hits are enriched below; roughly 5.3% of the tested compounds scored in any of these assays.
Vaccinia mCherry: inhibitors of vaccinia virus infection (mCherry reporter signal) | Potency, µM (series often up to 36.5 µM), without a hit: top-dose activity change, negative = inhibition, usual class: inhibitors | 310,000 tested, 0.63% active | Vaccinia virus mCherry reporter infection, fluorescence | AID 720579; calls by dose curve; tested in A549 cells; note: nearly all actives have a fitted effect of over 35% in size
HCV inhibitor: inhibitors of hepatitis C virus infection; Potency, µM (doses to about 41.8 µM), without a hit: at the top dose activity change, negative = inhibition, hits mostly inhibitors; Huh7.5.1 HCVcc-Cre infection, luciferase reporter, 44 h; AID 651820; 340,000 tested, 3.4% active; active = well fitted inhibition curve with a large enough effect; inconclusive = small, poorly fitted or top-dose-only effect, or another doubt; inactive = no such curve, though single readings can be large or run the other way
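Reporter virus HCVcc-Cre (~0.5 moi) infects cells exposed to compound; seeding density 1,000 cells/well with 4 h settling beforehand. Luminescence, 15 sec read, taken 44 h post-infection following a 15 min RT substrate incubation.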
Vaccinia Venus: inhibitors of vaccinia virus (Venus reporter) | 330,000 tested, 0.46% active | Potency, µM (top dose mostly 36.5 µM), for inactives: at the top dose activity change, negative = inhibition, most hits filed as inhibitors | Vaccinia virus Venus reporter expression, fluorescence; calls by dose curve; tested in A549 cells; note: nearly all actives have a fitted effect of over 30% in size
Lassa entry inh: inhibitors of Lassa virus binding or cell entry; AID 540256; Potency, µM (doses to about 37.9 µM), inactives show top-dose activity change, negative = inhibition, usual class: inhibitors; Lassa virus pseudotype entry inhibition, cell reporter; 300,000 tested, 1.2% active; calls by dose curve; tested in HEK293 cells; note: nearly all actives have a fitted effect of over 50% in size
MARV entry inh: blocks Marburg virus binding to or entry into cells. Marburg virus pseudotyped entry inhibition, cell reporter. Potency, µM (doses to about 37.8 µM), for inactives: top-dose activity change, negative = inhibition, usual class: inhibitors. 300,000 tested, 1.8% active; calls by dose curve; tested in HEK293 cells
FMDV inh: foot and mouth disease virus antiviral activity; FMDV antiviral cell-based qHTS; Potency, µM (titrated, usually from 57.9 µM), without a hit: at the top dose activity change, negative = inhibition, usual class: inhibitors; 410,000 tested, 1.2% active; AID 1159524; calls by dose curve; tested in HEK293T cells; note: read-out not given here; nearly all actives have a fitted effect of over 45% in size
* = called active by the depositor; i = inactive; ? = inconclusive; · = no result given; [ ] = remark or other dose. % is set by controls: 0 for no effect and ±100 for the full control effect; potency is the fitted concentration of half-maximal effect.

SMILES	Vaccinia mCherry	HCV inhibitor	Vaccinia Venus	Lassa entry inh	MARV entry inh	FMDV inh
CCC(C)NS(=O)(=O)c1ccc(S(=O)(=O)Nc2cc3c(cc2C(C)=O)OCO3)cc1 (stereo not given)	-29%	14µM*	-9%	20%	-8%	-2%
Cc1ccc(CNC(=O)CN2C(=O)CSc3ccc(S(=O)(=O)N4CCCC4)cc32)cc1	-4%	·	-3%	1%[46.1 µM]	·	1%
Clc1cccc(N2CCN(CCCN3CCN(c4ccccc4)CC3)CC2)c1	?	11µM*	-8%	?	?	-23%
Cc1nc(C(=O)NNC(=O)c2c(-c3c(Cl)cccc3Cl)noc2C)cs1	?	?	?	?	1.6µM*	?
Cc1sc2nc(CSc3ccccc3)nc(N3CCN(C)CC3)c2c1C	1%	?	-29%	?	?	?
Cc1ccc(S(=O)(=O)N2CCC(=O)N(C(COCc3cccc(C(F)(F)F)c3)C(C)C)CC2)cc1 (stereo not given)	?	-3%[8.37 µM]	?	?	13µM*	?
Cc1nc(N2CCN(Cc3ccc(Cl)cc3)CC2)c2oc3ccccc3c2n1	-19%	8.9µM*	-18%	8%[46.1 µM]	?	?
COc1ccc(CCNC(=O)C(=O)NCC(c2cccs2)S(=O)(=O)c2ccc(C)cc2)cc1 (stereo not given)	-11%	·	-7%	?	·	20µM*
Cc1ccc(O)c(C(=O)CC(=O)c2ccc(Cl)cc2)c1	·	22µM*	·	·	·	18%
CC(C)CC(=O)C1CCCN(C(=O)c2ccc3oc(Cc4ccccc4)nc3c2)C1 (stereo not given)	-14%	22µM*	-8%	?	-7%[46.1 µM]	-23%
CCOC(=O)c1c(C)oc2c1c(C(c1cccnc1)N1CCN(C)CC1)c(O)c1ccccc12 (stereo not given)	·	11µM*	·	·	-1%	·
CCCCCC1CC1C(=O)N/N=C/c1ccc(N(C)C)cc1 (stereo not given)	·	-8%	·	0.46µM*	14%	5%
Cc1ccc(NC(=O)c2ccc(NCCN)c([N+](=O)[O-])c2)cc1	-13%	-12%	-19%	?	5%	19%
CCc1ccc(C(=O)Nc2ccc(OC)c(S(=O)(=O)N3CCOCC3)c2)cc1	-25%	8.9µM*	-20%	-23%	2%[46.1 µM]	?
Cc1nn(-c2ccccc2)c(C)c1CC(=O)NCC1Cc2cc(-c3cncnc3)ccc2O1 (stereo not given)	-11%	·	2%	·	·	-11%
CCOC(=O)N1CCN(/[N+]([O-])=N/Oc2ccc([N+](=O)[O-])cc2[N+](=O)[O-])CC1	·	·	·	?	-12%	·
Nc1ccnc2c1ncn2[C@@H]1O[C@H](CO)[C@@H](O)[C@H]1O	?	·	?	·	·	7%
COc1cc2nc(C3CCC3)nc(N3CCN(c4ccccc4OC)CC3)c2cc1OC	?	3.2µM*	?	?	?	?
C/C=C/c1ccc(OCCCCN2C(=O)NC(C)(C)C2=O)c(OC)c1	-4%	?	-27%	18µM*	?	-13%
CCOC(=S)SCC(=O)Nc1nc(-c2ccccc2)cs1	-19%	-10%	-28%	?	?	-15%
O=C(Nc1ccc(S(=O)(=O)N2CCCC2)cc1)c1ccc(F)cc1	i	-17%	-6%	-2%	-2%[46.1 µM]	-1%
O=C(CCCN1C(=O)c2cccnc2Oc2ccc(Cl)cc21)NCc1ccccc1F	-13%	·	-6%	-1%[46.1 µM]	·	3%
COc1cc(NC(=O)Nc2ccccc2)c(OC)cc1NC(=O)CN1CCCCC1	?	11µM*	?	-25%	?	7%
Cc1ccc(NC(=O)CSc2nn(-c3ccc(Cl)cc3)c(=S)s2)cc1S(=O)(=O)N(C)C	?	13µM*	?	11µM*	?	?
CCOc1cc(CN2CCN(c3cccc(C(F)(F)F)c3)CC2)ccc1OC	-21%	-25%	-12%	-15%	?	·

Compound activity deposited in PubChem BioAssay by National Center for Advancing Translational Sciences (NCATS).
